40 molecules from PubChem BioAssay (NCI) can be followed below.

Molecules are shown by their SMILES. The panel holds about 83,000 compounds, 20% with a hit somewhere; the sample as a whole holds those more often.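 In brief: 96-well plates, 48 h treatment, single concentration, percent growth endpoint.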 Activity calls are given as the source filed them.

This assay has as its system SN12C renal. Briefly: NCI-60 one-dose screen, 48 h (100 = growth as untreated, 0 = no growth, -100 = all killed). To be noted: 10 µM unless noted. How it is done: Growth inhibition of the SN12C human tumor cell line is measured as a screen for anti-cancer activity. Cells are grown in 96 well plates and exposed to the test compound for 48 hours. Compounds are tested at a single concentration, which is 10^-5 M for most compounds. The reported endpoint is percent growth (GI% or GIPRCNT), where numbers from 0 - 100% represent growth inhibition, and numbers from -100% - 0 represent cell death. For example, a value of 40 represents 60% growth inhibition. A value of 0 means no net growth occurred over the course of the experiment. A value of -40 indicates 40% of cells at the beginning of the experiment died by the end of the experiment. A value of -100 means all cells are dead at the end of the experiment.
NCI-60 Human Tumor Cell Lines Screen was performed using the standard one-dose NCI protocol, which is described in more detail at https://dtp.cancer.gov/discovery_development/nci-60/default.htm.
Compounds with GIPRCNT values below 10 were considered active. Activity score was based on GIPRCNT using the following formula: […]
Score is 0 for GIPRCNT values of 100 or above, 50 for GIPRCNT values of 0, and 100 for GIPRCNT values of -100.
Consider `CCCCN(CCCC)CCCOC(=O)c1ccc(N)cc1`, for which the growth is 82% (inactive). The result for `O=C(Nc1ccc(Oc2ccc(NC(=O)Nc3ccc([N+](=O)[O-])cc3)cc2)cc1)Nc1ccc([N+](=O)[O-])cc1` reads 12.1% (inactive). Take `COc1ccc(-c2noc(N)c2-c2cc(OC)c3c(c2)OCO3)cc1`: the growth was 35.8% (inactive).

For `CC(c1cc(Cl)ccc1O)c1cc(Cl)ccc1O`, the growth was 39.5% (inactive). Under `Clc1cccc(Cc2cn3cc(-c4ccccc4)nc3s2)c1` stands 68.2% (inactive). Under `O=C(CCc1nnc2sc(Cc3ccccc3Cl)nn12)c1nc2ccccc2[nH]1` stands 91.8% (inactive); under `COc1ccc(-c2nc3sccn3c2-c2ccnc(S(C)(=O)=O)n2)cc1`, 93.4% (inactive); under `O=C(CSCC(=O)N/N=C/c1ccccc1O)N/N=C\c1ccccc1O`, 29% (inactive). The result for `CC[C@]1(O)CC2CN(CCc3c([nH]c4ccccc34)[C@@](C(=O)OC)(c3cc4c(cc3OC)N(C)[C@H]3[C@@](O)(C(=O)OC)[C@H](OC(C)=O)[C@]5(CC)C=CCN6CC[C@]43[C@@H]65)C2)C1` (stereo not given in full) reads 39.6% (inactive); that for `N#Cc1cccc(/C=C(/C(=O)c2ccccc2)c2ccccc2)c1`, 49.4% (inactive); that for `CCC1(c2ccccc2)Oc2ccccc2-n2c(C#N)c3ccccc3c2C1=O` (stereo not given), 95.6% (inactive). Consider `O=C(C=C=Nc1ccccc1)C(=O)N=C=Cc1ccccc1`, for which the growth was 77.7% (inactive).

Take `CCOC(=O)/C(=C/c1ccccc1)C(=O)c1ccccc1`: the growth was 72.6% (inactive). Under `Cc1nn(-c2ccccc2)c2nc(Cl)c(/C=C/C(=O)c3ccccc3)c(-c3ccccc3)c12` stands 102% (inactive); under `NC(N)=NC(N)=NCCCc1ccccc1`, 79.3% [100 µM] (inactive); under `O=[N+]([O-])c1ccc(Oc2cccc(C(F)(F)F)c2)c([N+](=O)[O-])c1`, 28.2% (inactive). Under `N#Cc1c(N)[nH]c(S)c1C#N` stands 108% (inactive); under `O=C(NCCCO)c1cc(Cl)ccc1O`, 12.9% (inactive). Under `O=NC1CC=CCC1c1ccccc1` (stereo not given) stands 108% (inactive); under `CC(=O)NCCSC(=O)C(=O)SCCNC(C)=O`, 99.4% (inactive); under `C[N+]1(CCC[N+]2(C)C[C@@H]3[C@H](C2)[C@@H]2C=C[C@H]3C2)CCOCC1` (stereo not given in full), 101% (inactive). For the molecule `Oc1[nH]c2ccccc2c1/C=c1/ccc2c(c1)N=C(c1cc(F)cc(F)c1)N=2`, the growth is 68.2% (inactive). The result for `CCC[C@H](N[C@@H](C)C(=O)N1[C@H](C(=O)O)C[C@@H]2CCCC[C@@H]21)C(=O)OCC` reads 101% (inactive). The result for `COc1ccc(/C(=C2\O[C@@H]([C@H](O)CO)[C@H]3OC(C)(C)O[C@@H]23)c2cc(OC)c(OC)c(OC)c2)cc1O` reads 95.6% (inactive). Turning to `c1ccc(-c2nnc(Nc3nnc(-c4ccccc4)s3)s2)cc1`, the growth is 102% (inactive). The result for `COc1ccc(C2CC(c3ccc(OC)c(OC)c3)=NN2C(=O)c2cc(OC)c(OC)c(OC)c2)c(OC)c1` (stereo not given) reads 91.3% (inactive); that for `CC[C@H](C)C(=O)O[C@H]1C[C@@H](C)C=C2C=C[C@H](C)[C@H](CC[C@@H]3C[C@@H](O)CC(=O)O3)[C@H]21`, 42.5% (inactive). Turning to `COc1cc(C2=NN(C(C)=O)C(c3ccc(OC(C)=O)cc3OC(C)=O)O2)c(OC(C)=O)c2ccccc12` (stereo not given), the growth was 19.1% (inactive).

Take `COc1cc(/C=C/C(=O)N2CCN(C(=O)/C=C/c3ccccc3)CC2)cc(OC)c1OC`: the growth was 111% (inactive). Under `CN(C)CCCN1c2nc3ccccc3cc2Sc2cc3ccccc3nc21` stands -22.4% (active).

For the molecule `Cc1cc(O)c2c(c1)C[C@H]1[C@@H]3CC[C@H]4CC(=O)CC[C@]4(C)[C@H]3CC(=O)[C@]21C`, the growth is 81.3% (inactive). As to `CC1SC(c2c(Cl)cccc2Cl)N(NC(=O)c2[nH]c3ccc(F)cc3c2-c2ccccc2)C1=O` (stereo not given), the growth is 33.9% (inactive). On to `C=CCOc1ccc2c(c1)CC[C@@H]1[C@@H]2CC[C@@]2(C)[C@H]1CC[C@]2(C)O`, for which the growth was 96.7% (inactive). The result for `CCCCCCCCCCSc1ncnc2nc[nH]c12` reads 59.8% (inactive). Under `Oc1ccc(Cc2ccc(O)c(C3CC(c4ccc(Cl)cc4)=NN3)c2)cc1C1CC(c2ccc(Cl)cc2)=NN1` (stereo not given) stands 24.9% (inactive); under `C[n+]1c2ccccc2c(NC2CCNCC2)c2[nH]c3ccccc3c21`, -17.5% (active). `O=C1/C(=C/c2ccc([N+](=O)[O-])o2)Oc2ccc(Br)cc21`: the growth was 40.3% (inactive). Under `CCCCC(C#N)C(N)=O` (stereo not given) stands 101% (inactive); under `Cc1cc(C(C)(C)C)cc(C)c1CC1=NCCN1`, 111% (inactive); under `CN=C(NC)N/N=C(C)\C=N\NC(=NC)NC`, 96.4% (inactive).
